In the library only some 3.1% were active in any assay of this set; here they are far more common.
rTrxR1 inhibitor = inhibitors of rat thioredoxin reductase 1; recombinant rTrxR1, NADPH fluorescence consumption, selenite substrate; O89049; AID 588453; Potency, µM (top dose mostly 114 µM), usual class: inhibitors; hit rate 1% among 390,000; further: nearly all actives have a fitted effect of over 65% in size
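Rat TrxR1 (90 nM in the dispensed reagent) was pre-reduced with 400 uM NADPH for 5 min at room temperature, then incubated with compound for 15 min. After 400 uM selenite was added, NADPH fluorescence (Ex 340/Em 450 nm) was followed for 8 min.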
TrxR1 substrate = substrates of rat thioredoxin reductase 1. AID 588456. Potency, µM (series often up to 114 µM). O89049. purified TrxR1 substrate turnover, NADPH consumption readout. hit rate 0.01% among 390,000; further: nearly all actives have a fitted effect of over 50% in size
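Rat TrxR1, dispensed at 90 nM, was prereduced with 400 uM NADPH (final) for 5 min at ~22 deg C, then incubated with compound 15 min before 400 uM selenite. A first-read NADPH fluorescence drop versus no-compound background flagged substrates.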
Mito fusion yeast = blocks mitochondrial division or promotes mitochondrial fusion. hit rate 0.23% among 320,000. Potency, µM (doses to about 46.1 µM), hits mostly activators. S. cerevisiae fusion-defective mutant growth rescue, CellTiterGlo 48 h; further: nearly all actives have a fitted effect of over 45% in size
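Temperature-sensitive fusion-defective S. cerevisiae (e.g. fzo1-1, mgm1-5) were grown with compound in YPEG medium (3% ethanol, 3% glycerol) for 48 hours at 37C. Growth rescue was measured as viability by CellTiterGlo luminescence after 10 minutes at ambient.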
A549 viability = counter-screen for Nrf2 inhibitors: cytotoxicity in A549 cells | A549 ARE-Fluc cells, CellTiter-Fluor viability, 18-24 h | Potency, µM (series often up to 46 µM), most hits filed as inhibitors | hit rate 0.16% among 390,000
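Cytotoxicity counterscreen: CellTiter-Fluor fluorescence was measured in A549 ARE_Fluc cells after 18-24 h of compound exposure in a concentration series. The subsequent BugLite luminescent read reports ARE-luciferase activity.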
IDH1 R132H inh = human IDH1 R132H inhibition | IDH1-R132H enzyme, NADPH consumption, diaphorase/resazurin fluorescence | hit rate 0.093% among 390,000 | Potency, µM (top dose mostly 76.6 µM), most hits filed as inhibitors | O75874 | AID 602179; further: nearly all actives have a fitted effect of over 65% in size
Target sequence (O75874 whole entry R132H, stated change not applied): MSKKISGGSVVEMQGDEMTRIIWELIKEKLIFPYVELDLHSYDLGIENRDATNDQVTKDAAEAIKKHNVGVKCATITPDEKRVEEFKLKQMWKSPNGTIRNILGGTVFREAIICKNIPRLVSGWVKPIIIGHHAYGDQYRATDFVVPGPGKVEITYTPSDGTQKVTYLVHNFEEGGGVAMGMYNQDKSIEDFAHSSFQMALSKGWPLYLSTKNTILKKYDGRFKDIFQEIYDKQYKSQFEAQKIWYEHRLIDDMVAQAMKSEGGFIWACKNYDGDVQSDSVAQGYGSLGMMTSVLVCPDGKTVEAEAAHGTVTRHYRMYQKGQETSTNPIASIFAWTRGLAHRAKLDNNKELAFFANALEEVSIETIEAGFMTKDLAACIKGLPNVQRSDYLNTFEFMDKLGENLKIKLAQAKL
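IDH1-R132H (0.5 ug/mL dispensed) in pH 7.5 Tris buffer was preincubated 30 min with compound, then given a substrate mix of 0.016 mM NADPH and 2 mM alpha-KG for 80 min at room temperature; remaining NADPH was read by diaphorase/resazurin fluorescence.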
Nrf2 block = Nrf2 pathway inhibition; A549 ARE-Fluc reporter, luciferase luminescence, 18-24 h; Potency, µM (doses to about 46 µM), most hits filed as inhibitors; hit rate 2.1% among 360,000; AID 504444; further: nearly all actives have a fitted effect of over 60% in size
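Two sequential reads on A549 ARE_Fluc cells exposed to compound for 18-24 h: a CellTiter-Fluor fluorescence read for viability, then a luciferase luminescence read for Nrf2/ARE activity.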
A number is an active result; i = inactive; ? = inconclusive; nt = not tested or not shown; [ ] = dose if it differs, or a comment. The call rests on the fitted dose curve; in most records, active means well fitted curve in the direction sought with a large enough effect; inconclusive means small, poorly fitted or top-dose-only effect, or another doubt; inactive means no such curve, though single readings can be large; an effect the other way counts as inactive or inconclusive.

SMILES | rTrxR1 inhibitor | TrxR1 substrate | Mito fusion yeast | A549 viability | IDH1 R132H inh | Nrf2 block
CN(C)C(=O)OCc1c(-c2ccccc2)ncc2ccccc12 | i | i | i | i | i | i
C1=Cc2ccccc2/C1=C\c1cccc(/C=C2\C=Cc3ccccc32)c1 | 20µM | i | nt | nt | nt | nt
CCOc1ccc(-c2c(C(=O)N/N=C/c3ccc(C)s3)nnn2-c2nonc2N)cc1 | i | i | i | i | i | 23µM
COc1cc(NC(=O)CN2CCCN(S(=O)(=O)c3ccc(F)cc3)CC2)cc(OC)c1 | i | i | nt | i | i | ?
COc1ccccc1C1c2c(ncn(-c3ccccc3)c2=N)Oc2ccc3ccccc3c21 (centres undefined) | nt | nt | nt | 21µM | nt | 23µM
O=C(NCC1CCCO1)C(c1cccs1)N(Cc1ccccc1Cl)C(=O)c1ccc(-c2ccccc2)[nH]1 (centres undefined) | ? | i | i | i | i | 23µM
O=C(O)CNC(=O)c1ccc(OC(F)F)cc1 | i | i | i | i | i | i
CC(=O)CCC1C2C(O)C(C(C)C)C(OC(=O)/C=C/c3ccccc3)CC12C (centres undefined) | i | i | 3.5µM | i | i | ?
Cc1cccc(NC(=S)/N=C(\N)Nc2nc(C)c3cc(C)ccc3n2)c1 | i | i | i | ? | i | i
O=[N+]([O-])c1ccc(/C=[N+](\[O-])[C@@H]2CCCC[C@@H]2/[N+]([O-])=C/c2ccc([N+](=O)[O-])o2)o1 | ? | i | i | 20.6µM | i | i
CCOc1ccc(CNC(=O)Cn2c(=O)c3cccn3c3ccc(F)cc32)cc1 | i[11.4 µM] | i | nt | i | i | i
O=C(CCl)N1N=C(c2ccco2)CC1c1cccs1 (centres undefined) | 2µM | i | i | ? | i | ?
Cn1nnnc1Sc1ncnc2scc(Br)c12 | 5.62µM | i | nt | i | nt | i
O=C(c1ccc(Cl)s1)N1CCN(c2nc3ccccc3s2)CC1 | i | i | i | i | i | 7.3µM
O=C(O)CN1C(=O)/C(=C/c2ccc(N3CCCCC3)o2)SC1=S | 28µM | i | i | ? | 10µM | i
O=S(=O)(c1ccc2ccccc2c1)N1CCN(c2ccc(O)cc2)CC1 | i | i | nt | i | i | 10.3µM
Cc1ccc(/C=N/NC(=O)CCSc2ccccc2)cc1 | i | i | i | i | i | i
Cc1nc2ccccn2c1C(=O)NNS(=O)(=O)c1ccc(C(C)(C)C)cc1 | i | i | i | i | i | 9.2µM
CCCS(=O)(=O)c1ncc(Cl)c(C(=O)N(Cc2ccccc2)Cc2ccco2)n1 | 1.78µM | i[0.457 µM] | nt | ? | i | 16.4µM
CCOC(=O)c1c(C)[nH]c(C)c1C(=O)Cn1nnc(-c2ccccc2C)n1 | i | i | i | i | i | 13µM
Cc1nc2c(-c3ccccc3)c(C)nn2c(C)c1CCC(=O)NCc1ccco1 | i | i | i | i | i | i
Cn1c2ccccc2c(=O)c2cc(C#CC3(O)CCCCC3)ccc21 | i | i | i | i | i | ?
O=C(COc1ccccc1F)Nc1ccc(Cl)c(-c2nc3ccccc3[nH]2)c1 | i | i | nt | i | nt | i
Cc1cc(Cl)ccc1OCC(=O)Nc1cccc(-c2nc3ccccc3o2)c1 | i | i | nt | nt | nt | nt
Cc1cccc(C(=O)NC2CCN(C#N)CC2)c1 | nt | nt | nt | i | nt | i
SMILES | rTrxR1 inhibitor | TrxR1 substrate | Mito fusion yeast | A549 viability | IDH1 R132H inh | Nrf2 block
COc1ccccc1NC(=O)N1CCN(c2ccnc3cc(Cl)ccc23)CC1 | i[11.4 µM] | i[11.4 µM] | i | i | i | 13µM
C/C(=N\Nc1ccc2nncn2n1)c1ccco1 | i | i | i | i | i | i
Cc1cccc(-c2nn3c(=O)cc(CN4CCN(C(=O)c5ccccc5Br)CC4)nc3s2)c1 | i | i | nt | i | i | nt
O=C(/C=C1\C(=O)Nc2ccccc21)/C=C1\C(=O)Nc2ccccc21 | 1µM | i | i | i | i | i
Cc1cccn2c(=O)c3cc(C(=O)NCCc4ccc(S(N)(=O)=O)cc4)n(C)c3nc12 | i | i[11.4 µM] | nt | i | i | i
CCCCCCCCOc1ccc(C(=O)O)cc1 | i | i | 13µM | ? | i | ?
CN(N=O)c1ccc(/C=C/c2ccccc2)cc1 | i | i | nt | nt | nt | nt
Oc1ccc(/C=C/c2ccccc2)c2cccnc12 | nt | nt | nt | i | nt | ?
O=C(Cn1c(=O)n(Cc2ccc3c(c2)OCO3)c(=O)c2oc3ccccc3c21)Nc1ccccc1 | i | i | nt | i | i | ?
CCc1cccc(C)c1NC(=O)CN1CCN(Cc2ccccc2Cl)S1(=O)=O | i | i | nt | i | i | i
Cc1ccc(CCNC(=O)C2CCN(c3nnc(C)c4c(C)n(-c5ccccc5)nc34)CC2)cc1 | i | i | nt | i | i | i
CCOc1ccc(C(=O)CCN2CCCCCC2)cc1 | 0.25µM | i | i | i | i | i
COC(=O)/C(=C/c1cccnc1)NC(=O)c1ccccc1 | i | i | i | i | i | i
CC1CCCCC1NC(=O)COCc1cc(-c2cccs2)on1 (centres undefined) | 44.7µM | i | ? | i | i | i
O=C(Nc1nnc(CSCc2ccc(Cl)cc2)s1)c1cccc([N+](=O)[O-])c1 | i | i | i | i | i | ?
CC(=O)OCC(NC(=O)C(Cc1ccccc1)NC(=O)OC(C)(C)C)C1OC(n2cc(F)c(=O)[nH]c2=O)C(OC(C)=O)C1OC(C)=O (centres undefined) | i | i | nt | i | nt | i
Cc1ccc(C(=O)Nc2nnc(C)s2)o1 | i | i | i | i | i | i
Cc1ccc(Nc2nc3nonc3nc2Nc2cccc(C(F)(F)F)c2)cc1Cl | i | i | nt | 7.3µM | i | 3.3µM
CCCCCC1CCNCC1 | i | i | nt | nt | nt | nt
